Experiments:
Experiment in all cases: log2 ratio of Biotin-Ahx-Ub-VS probe labelling (fragment/DMSO); higher = less target engagement (more negative = stronger competition), active = hit call of the paper (q ≤ 0.05, log2 ratio ≤ -1)
Conditions in all cases: compound concentration: 200 uM; treatment time: 3 h
[1] = molecular target: USP34 (UniProt Q70CQ2)
Outline: (§1)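 The table lists average log2 ratios of fragment over vehicle, from an unpaired t-test on global-median-normalised Spectronaut label-free quantities. Proteins with ≥2 unique peptides were used. Samples were HEK293T lysate (495 µg) treated in triplicate with fragment at 200 µM or vehicle for 3 h, then with Biotin-Ahx-Ub-VS (0.5 µM final) for 1 h, with labelled DUBs NeutrAvidin-enriched and run by diaPASEF LC-MS/MS.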

[2] = molecular target: T1, USP36 (UniProt Q9P275)
T1 sequence (whole entry): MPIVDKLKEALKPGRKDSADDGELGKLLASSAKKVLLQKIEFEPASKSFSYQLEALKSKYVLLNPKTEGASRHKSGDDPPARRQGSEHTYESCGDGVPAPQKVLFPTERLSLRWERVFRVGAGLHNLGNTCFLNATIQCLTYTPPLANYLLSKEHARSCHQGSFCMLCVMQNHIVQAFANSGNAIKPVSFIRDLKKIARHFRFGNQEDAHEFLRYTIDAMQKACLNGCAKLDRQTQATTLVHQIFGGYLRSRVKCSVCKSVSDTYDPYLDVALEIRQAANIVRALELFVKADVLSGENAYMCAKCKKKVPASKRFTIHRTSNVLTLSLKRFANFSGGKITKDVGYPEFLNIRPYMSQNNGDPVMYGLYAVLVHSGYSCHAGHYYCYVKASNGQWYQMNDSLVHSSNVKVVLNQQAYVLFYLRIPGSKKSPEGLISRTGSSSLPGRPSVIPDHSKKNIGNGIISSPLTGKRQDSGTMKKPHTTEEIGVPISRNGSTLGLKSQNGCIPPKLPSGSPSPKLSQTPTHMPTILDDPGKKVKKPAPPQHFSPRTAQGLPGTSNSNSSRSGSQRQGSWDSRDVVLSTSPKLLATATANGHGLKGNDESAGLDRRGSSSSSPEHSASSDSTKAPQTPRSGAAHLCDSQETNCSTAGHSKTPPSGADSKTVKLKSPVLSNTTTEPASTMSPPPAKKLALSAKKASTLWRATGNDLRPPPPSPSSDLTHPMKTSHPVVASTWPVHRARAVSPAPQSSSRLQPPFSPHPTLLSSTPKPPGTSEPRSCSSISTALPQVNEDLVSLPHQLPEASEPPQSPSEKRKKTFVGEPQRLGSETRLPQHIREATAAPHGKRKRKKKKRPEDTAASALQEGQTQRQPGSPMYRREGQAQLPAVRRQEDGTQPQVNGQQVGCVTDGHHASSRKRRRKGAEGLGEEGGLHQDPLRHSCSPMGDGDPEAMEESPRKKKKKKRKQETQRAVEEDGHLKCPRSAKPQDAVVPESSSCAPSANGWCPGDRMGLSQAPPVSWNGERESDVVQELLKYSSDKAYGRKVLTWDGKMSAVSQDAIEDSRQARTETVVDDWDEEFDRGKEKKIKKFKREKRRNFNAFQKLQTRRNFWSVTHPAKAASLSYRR
Outline: as §1

[3] = molecular target: T2, USP38 (UniProt Q8NB14)
T2 sequence (whole entry): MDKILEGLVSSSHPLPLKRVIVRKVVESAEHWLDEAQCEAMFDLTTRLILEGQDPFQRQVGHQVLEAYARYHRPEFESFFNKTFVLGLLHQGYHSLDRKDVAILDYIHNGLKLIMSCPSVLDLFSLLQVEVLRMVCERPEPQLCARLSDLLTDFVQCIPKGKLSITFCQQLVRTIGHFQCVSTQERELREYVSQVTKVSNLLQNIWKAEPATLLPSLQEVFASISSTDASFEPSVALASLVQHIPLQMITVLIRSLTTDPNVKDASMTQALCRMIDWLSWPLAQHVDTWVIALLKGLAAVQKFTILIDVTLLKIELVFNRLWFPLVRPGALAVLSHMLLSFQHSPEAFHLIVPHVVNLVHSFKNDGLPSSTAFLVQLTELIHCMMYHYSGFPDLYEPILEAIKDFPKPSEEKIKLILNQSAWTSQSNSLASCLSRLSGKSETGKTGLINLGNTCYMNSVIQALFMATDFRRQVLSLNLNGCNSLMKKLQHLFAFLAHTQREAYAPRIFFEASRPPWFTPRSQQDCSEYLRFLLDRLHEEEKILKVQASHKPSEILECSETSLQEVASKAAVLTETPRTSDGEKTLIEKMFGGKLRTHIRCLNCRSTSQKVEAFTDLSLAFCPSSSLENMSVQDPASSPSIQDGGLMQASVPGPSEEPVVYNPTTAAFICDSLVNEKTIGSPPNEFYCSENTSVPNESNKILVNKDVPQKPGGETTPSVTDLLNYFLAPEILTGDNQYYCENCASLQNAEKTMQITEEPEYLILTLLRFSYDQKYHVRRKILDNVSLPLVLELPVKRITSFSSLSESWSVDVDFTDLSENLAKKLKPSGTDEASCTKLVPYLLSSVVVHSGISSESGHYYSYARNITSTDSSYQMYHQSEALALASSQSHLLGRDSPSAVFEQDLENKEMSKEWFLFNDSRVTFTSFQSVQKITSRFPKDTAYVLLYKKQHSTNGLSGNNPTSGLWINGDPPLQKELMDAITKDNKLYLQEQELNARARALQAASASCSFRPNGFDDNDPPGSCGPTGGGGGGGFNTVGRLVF
Outline: as §1

[4] = molecular target: T3, USP39 (UniProt Q53GS9)
T3 sequence (whole entry): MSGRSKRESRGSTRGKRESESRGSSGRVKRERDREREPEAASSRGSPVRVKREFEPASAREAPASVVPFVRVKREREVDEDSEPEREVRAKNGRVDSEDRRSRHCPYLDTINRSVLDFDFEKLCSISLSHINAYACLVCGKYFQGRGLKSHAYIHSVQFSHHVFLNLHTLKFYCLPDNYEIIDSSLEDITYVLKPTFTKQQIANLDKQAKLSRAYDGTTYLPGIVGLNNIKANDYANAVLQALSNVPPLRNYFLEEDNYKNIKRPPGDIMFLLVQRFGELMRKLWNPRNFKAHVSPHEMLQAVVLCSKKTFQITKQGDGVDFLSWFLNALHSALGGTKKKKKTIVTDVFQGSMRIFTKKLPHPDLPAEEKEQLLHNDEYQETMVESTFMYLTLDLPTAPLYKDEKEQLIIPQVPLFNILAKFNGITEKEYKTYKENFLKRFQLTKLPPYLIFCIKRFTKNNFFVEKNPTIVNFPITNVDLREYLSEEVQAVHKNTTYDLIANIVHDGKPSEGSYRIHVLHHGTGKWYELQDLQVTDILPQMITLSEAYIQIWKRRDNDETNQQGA
Outline: as §1

[5] = molecular target: T4, USP4 (UniProt Q13107)
T4 sequence (whole entry): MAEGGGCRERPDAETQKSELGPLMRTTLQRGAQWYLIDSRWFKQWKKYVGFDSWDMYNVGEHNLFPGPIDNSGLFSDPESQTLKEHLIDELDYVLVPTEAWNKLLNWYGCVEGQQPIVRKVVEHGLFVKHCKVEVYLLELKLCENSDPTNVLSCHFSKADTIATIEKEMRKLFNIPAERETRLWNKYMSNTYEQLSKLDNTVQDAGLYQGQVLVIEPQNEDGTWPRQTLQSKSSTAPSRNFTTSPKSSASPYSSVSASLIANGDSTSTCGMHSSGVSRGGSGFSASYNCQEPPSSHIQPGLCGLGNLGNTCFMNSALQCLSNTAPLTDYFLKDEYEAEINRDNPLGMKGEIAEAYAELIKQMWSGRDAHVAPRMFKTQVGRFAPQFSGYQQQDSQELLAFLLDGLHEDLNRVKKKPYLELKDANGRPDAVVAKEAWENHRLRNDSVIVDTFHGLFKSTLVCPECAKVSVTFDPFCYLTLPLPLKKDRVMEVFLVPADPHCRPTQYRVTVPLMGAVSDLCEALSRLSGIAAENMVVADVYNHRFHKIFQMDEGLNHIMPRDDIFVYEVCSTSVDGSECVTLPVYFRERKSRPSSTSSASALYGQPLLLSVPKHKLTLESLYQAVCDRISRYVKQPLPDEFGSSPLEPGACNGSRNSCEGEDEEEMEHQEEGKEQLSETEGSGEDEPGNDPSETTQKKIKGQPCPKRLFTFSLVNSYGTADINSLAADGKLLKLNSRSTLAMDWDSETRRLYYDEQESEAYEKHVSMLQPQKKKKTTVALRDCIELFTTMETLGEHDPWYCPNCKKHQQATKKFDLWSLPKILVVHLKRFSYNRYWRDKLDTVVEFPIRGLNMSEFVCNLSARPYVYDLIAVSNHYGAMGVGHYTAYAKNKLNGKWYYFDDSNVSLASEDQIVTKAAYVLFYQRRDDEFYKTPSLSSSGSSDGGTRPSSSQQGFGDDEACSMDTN
Outline: as §1

Measured: log2 ratio of Biotin-Ahx-Ub-VS probe labelling

USP34, sequence (Q70CQ2 whole entry, the tested form may be a part): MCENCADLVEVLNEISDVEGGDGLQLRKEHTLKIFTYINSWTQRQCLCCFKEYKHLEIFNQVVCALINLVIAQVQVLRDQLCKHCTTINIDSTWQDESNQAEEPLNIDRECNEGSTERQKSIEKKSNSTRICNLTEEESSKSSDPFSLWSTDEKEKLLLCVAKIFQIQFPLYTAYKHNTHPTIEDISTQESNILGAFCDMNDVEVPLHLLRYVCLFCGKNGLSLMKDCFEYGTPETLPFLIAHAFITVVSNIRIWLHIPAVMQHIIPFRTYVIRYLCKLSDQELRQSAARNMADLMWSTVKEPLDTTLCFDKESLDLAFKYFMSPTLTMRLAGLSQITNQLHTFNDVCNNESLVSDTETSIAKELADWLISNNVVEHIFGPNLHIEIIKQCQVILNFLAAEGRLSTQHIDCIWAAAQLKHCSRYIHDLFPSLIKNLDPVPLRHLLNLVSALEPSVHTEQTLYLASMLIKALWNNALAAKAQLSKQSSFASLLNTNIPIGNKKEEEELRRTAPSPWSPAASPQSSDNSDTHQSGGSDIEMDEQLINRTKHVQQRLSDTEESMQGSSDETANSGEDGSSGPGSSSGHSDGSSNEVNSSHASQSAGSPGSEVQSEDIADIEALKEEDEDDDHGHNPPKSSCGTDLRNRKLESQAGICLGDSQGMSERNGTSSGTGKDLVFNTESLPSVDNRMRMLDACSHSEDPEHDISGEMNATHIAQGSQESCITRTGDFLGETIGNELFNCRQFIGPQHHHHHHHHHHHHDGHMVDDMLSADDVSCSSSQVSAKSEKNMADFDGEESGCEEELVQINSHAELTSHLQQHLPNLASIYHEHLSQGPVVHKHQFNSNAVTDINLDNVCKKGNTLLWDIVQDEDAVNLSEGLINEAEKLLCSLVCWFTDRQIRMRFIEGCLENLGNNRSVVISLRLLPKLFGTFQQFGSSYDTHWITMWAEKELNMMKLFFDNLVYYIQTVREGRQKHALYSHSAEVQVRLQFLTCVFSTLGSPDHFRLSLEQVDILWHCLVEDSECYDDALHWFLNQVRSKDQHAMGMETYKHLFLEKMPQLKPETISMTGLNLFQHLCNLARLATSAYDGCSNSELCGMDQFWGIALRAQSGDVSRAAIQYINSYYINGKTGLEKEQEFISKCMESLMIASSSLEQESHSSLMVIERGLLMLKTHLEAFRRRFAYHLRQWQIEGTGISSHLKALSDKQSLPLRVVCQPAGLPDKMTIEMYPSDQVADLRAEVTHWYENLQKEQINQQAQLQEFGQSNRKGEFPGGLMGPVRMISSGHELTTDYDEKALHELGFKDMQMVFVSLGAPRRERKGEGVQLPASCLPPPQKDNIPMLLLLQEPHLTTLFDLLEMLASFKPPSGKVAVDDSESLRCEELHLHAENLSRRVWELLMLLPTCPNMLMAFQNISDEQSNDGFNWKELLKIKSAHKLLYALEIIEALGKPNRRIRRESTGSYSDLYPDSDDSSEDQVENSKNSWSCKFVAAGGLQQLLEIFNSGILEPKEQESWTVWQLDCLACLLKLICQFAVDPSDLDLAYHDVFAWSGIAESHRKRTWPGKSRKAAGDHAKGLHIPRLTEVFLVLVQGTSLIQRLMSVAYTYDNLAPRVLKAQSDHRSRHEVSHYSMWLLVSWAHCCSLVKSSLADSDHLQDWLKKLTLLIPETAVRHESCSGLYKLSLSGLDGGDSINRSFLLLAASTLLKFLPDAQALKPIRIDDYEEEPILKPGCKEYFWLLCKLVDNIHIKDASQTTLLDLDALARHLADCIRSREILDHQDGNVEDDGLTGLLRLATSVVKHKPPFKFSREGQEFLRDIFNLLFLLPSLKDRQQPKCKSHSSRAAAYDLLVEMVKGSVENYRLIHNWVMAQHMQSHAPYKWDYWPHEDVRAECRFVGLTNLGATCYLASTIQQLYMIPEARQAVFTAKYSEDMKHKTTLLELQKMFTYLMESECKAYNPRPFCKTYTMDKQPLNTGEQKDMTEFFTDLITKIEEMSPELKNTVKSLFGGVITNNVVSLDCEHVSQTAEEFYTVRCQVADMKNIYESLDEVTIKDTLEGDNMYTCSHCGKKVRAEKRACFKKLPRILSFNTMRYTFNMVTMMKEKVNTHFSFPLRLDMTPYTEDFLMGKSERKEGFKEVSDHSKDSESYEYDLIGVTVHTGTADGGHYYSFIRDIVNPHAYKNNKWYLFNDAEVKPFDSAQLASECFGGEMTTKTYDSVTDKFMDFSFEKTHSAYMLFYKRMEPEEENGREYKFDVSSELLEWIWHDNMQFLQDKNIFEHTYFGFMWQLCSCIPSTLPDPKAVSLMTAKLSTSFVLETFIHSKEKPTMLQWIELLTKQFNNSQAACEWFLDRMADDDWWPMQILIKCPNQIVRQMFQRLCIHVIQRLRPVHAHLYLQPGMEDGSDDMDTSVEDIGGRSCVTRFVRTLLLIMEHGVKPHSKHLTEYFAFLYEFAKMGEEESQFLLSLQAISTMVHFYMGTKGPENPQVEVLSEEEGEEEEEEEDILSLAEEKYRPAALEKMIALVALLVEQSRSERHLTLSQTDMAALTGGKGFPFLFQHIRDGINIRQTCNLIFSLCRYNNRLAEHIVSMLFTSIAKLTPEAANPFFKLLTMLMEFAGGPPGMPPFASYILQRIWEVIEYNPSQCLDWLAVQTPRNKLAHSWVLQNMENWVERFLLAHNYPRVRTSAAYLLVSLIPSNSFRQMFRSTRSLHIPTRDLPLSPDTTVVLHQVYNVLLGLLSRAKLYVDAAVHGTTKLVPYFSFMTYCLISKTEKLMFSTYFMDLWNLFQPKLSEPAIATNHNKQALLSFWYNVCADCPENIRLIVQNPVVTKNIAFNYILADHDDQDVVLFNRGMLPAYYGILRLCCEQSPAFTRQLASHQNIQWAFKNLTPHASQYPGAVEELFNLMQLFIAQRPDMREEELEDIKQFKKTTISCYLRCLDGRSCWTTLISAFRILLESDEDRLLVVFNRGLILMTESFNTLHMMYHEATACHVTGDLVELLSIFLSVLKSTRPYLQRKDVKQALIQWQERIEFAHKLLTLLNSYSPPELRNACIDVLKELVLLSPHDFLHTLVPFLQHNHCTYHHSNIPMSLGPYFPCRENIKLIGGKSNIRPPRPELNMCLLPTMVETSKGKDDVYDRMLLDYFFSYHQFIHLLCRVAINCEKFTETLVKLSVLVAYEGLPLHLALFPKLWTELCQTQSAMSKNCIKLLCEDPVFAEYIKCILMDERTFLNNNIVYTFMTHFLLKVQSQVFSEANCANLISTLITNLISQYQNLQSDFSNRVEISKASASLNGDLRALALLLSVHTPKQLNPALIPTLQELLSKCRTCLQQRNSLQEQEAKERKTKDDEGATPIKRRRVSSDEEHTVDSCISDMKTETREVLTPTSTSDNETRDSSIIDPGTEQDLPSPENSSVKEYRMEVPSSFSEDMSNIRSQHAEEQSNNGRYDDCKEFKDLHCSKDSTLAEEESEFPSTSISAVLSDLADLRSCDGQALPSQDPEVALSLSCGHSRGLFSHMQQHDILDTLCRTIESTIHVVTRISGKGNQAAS

O=C(CCl)N1CCCN(C(=O)c2ccc(Cl)cc2)CC1
inactive: [1] -0.425 | [2] 0.0741 | [3] -0.22 | [4] -0.317 | [5] -0.259

— the supplement of paper PMC11732987, “Enantioselective OTUD7B fragment discovery through chemoproteomics screening and high-throughput optimisation” (Communications Chemistry, 2025)
